Experimental data: PubChem BioAssay
Activity calls are given as the source filed them. Unless noted, the rule behind the calls is not given here.

Assays:
[1] = test system: Wnt5a (protein binding on small-molecule microarray); assay: Wnt5a binders on small-molecule microarray, primary screen, biophysical, 635/667 nm fluorescence (AID 1142); conditions: 635 nm fluorescence, higher = more signal;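 note: fluorescence read at 667 nm with signal to noise per printed feature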
[2] = cell viability in Huh7 cells, primary screen, cytotoxicity control for HCV replication inhibitor project, CellTiter-Glo luminescence, basal, 48 h (AID 1143); conditions: Huh7 HCV replicon, higher = more signal, called active from +8 up or from −8 down;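 note: Huh7 hepatoma cells carrying a hepatitis C replication reporter with no stimulus; test concentration not given here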
[3] = P. aeruginosa biofilm formation inhibitors, primary screen, PAO1 strain, BacTiter-Glo luminescence, LB-PBS (AID 1144); conditions: 12 h, higher = more signal
[4] = CREB reporter modulators without forskolin, primary screen, cell-based, PC12, CRE-LacZ reporter, unstimulated (AID 1145); conditions: no forskolin, luminescence, 4.5 h, higher = more signal, called active from +8 up or from −8 down
[5] = CREB reporter modulators under forskolin, primary screen, cell-based, PC12, CRE-LacZ reporter, forskolin-stimulated (AID 1146); conditions: luminescence, 4.5 h, higher = more signal, called active from +8 up or from −8 down;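 note: PC12 cells with 6xCRE LacZ reporter stimulated by forskolin 10 µM; beta-galactosidase reporter signal reflecting CREB driven transcription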
[6] = target: Streptavidin (Streptomyces avidinii) (UniProt P22629); assay: streptavidin binders on small-molecule microarray, primary screen, artefact control for SMM compound annotation, biophysical, 635/667 nm fluorescence (AID 1147); conditions: streptavidin binding, higher = more signal;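 note: signal reflects streptavidin binding to arrayed compounds as a control protein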
Sequence of Streptavidin (Streptomyces avidinii) (P22629 whole entry, looked up): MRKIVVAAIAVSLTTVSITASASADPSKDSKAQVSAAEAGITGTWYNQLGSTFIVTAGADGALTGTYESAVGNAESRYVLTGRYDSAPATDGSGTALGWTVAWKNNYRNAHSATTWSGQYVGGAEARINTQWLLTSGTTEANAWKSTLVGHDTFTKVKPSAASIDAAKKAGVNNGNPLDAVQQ

[7] = small-molecule binders of probe aInhba, primary screen, biochemical, small-molecule microarray, 635/667 nm fluorescence (AID 1148); conditions: higher = more signal;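 note: score merges 667nm spot fluorescence with signal-to-noise for antibody binding to printed compounds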
[8] = target: Torsin-1A (Homo sapiens) (UniProt O14656); assay: torsin A binders from cell lysate, primary screen, small-molecule microarray, wild-type, 635/667 nm (AID 1149); conditions: COS7 hTOR1A-WT lysate, 635 nm fluorescence, higher = more signal
Sequence of Torsin-1A (Homo sapiens) (O14656 whole entry, looked up): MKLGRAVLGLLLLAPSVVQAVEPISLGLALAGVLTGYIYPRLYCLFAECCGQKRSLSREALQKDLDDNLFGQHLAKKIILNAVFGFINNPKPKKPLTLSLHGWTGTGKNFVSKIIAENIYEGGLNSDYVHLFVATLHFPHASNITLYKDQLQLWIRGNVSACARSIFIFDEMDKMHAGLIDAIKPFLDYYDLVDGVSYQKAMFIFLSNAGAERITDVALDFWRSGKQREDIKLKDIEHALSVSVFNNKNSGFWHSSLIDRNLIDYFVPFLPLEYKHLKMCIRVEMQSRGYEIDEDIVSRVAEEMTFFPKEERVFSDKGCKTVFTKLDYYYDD

[9] = target: Torsin-1A (Homo sapiens) (UniProt O14656); assay: small-molecule binders of mutant TOR1A in lysate, primary screen, cell lysate, small-molecule microarray, COS7 lysate, 635/667 nm fluorescence (AID 1150); conditions: COS7 hTOR1A mutant lysate, 635 nm fluorescence, higher = more signal;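 note: score pools 667 nm emission and signal to noise measuring lysate protein binding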
[10] = test system: Sonic hedgehog protein (Shh); assay: small-molecule binders of Shh protein, primary screen, biochemical, small-molecule microarray, 635/667 nm fluorescence (AID 1151); conditions: small-molecule microarray binding, 635 nm fluorescence; higher = more signal;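 note: Shh protein binding to compounds spotted on small-molecule microarray slides; score combines spot fluorescence intensity with signal-to-noise across triplicate slides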
[11] = E. coli DRC41 culture turbidity changes, primary screen, E. coli filamentation inducer project, strain DRC41, OD650, 48 h (AID 1152);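 note: E. coli MC1000 strain DRC41 lacking acrAB efflux pump and sulA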; conditions: E. coli DRC41 (acrAB sulA), higher = more signal, called active from +8 up or from −8 down
[12] = small-molecule binders of probe aLefty1, primary screen, biochemical, small-molecule microarray, 635/667 nm fluorescence (AID 1153); conditions: higher = more signal;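 note: score merges spot fluorescence with signal-to-noise ratio from the scanned slide images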
[13] = PSAC antagonists in infected red cells, primary screen, cell-based, P. falciparum Indochina, OD700, 1 h (AID 1154); conditions: P. falciparum Indochina infected RBC osmotic lysis, higher = more signal, called active from +8 up or from −8 down
[14] = PSAC antagonists in infected red cells, primary screen, cell-based, P. falciparum Indochina, OD700, 2 h (AID 1155);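 note: lysis reports solute entry through the parasite surface anion channel PSAC; channel blockers reduce lysis of infected cells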; conditions: P. falciparum Indochina infected erythrocytes, osmotic lysis OD700; higher = more signal, called active from +8 up or from −8 down
[15] = osmotic lysis modulators in infected erythrocytes, primary screen, PSAC antagonist project, cell-based, P. falciparum Indochina, OD700, 3 h (AID 1156); conditions: higher = more signal, called active from +8 up or from −8 down
[16] = PSAC antagonists in infected red cells, primary screen, cell-based, P. falciparum Indochina, OD700, 18 h (AID 1157); conditions: P. falciparum Indochina infected erythrocytes, osmotic lysis OD700, 18 h; higher = more signal, called active from +8 up or from −8 down
[17] = modulators of S6 phosphorylation in cells, primary screen, cell-based, A549, cytoblot, luminescence, serum-stimulated (AID 1158); conditions: A549 phospho-S6 cytoblot, 5 h, higher = more signal;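 note: serum-stimulated A549 lung adenocarcinoma cells; signal is phosphorylated S6 detected by cytoblot immunostaining with HRP secondary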
[18] = target: NADPH oxidase 2 (Homo sapiens) (UniProt P04839); assay: NOX2-dependent H2O2 signal modulators, primary screen, NOX inhibitor project, cell-based, HEK293-NOX2, PMA-stimulated, Amplex Red fluorescence (AID 1159); conditions: 45 min, higher = more signal, called active from +8 up or from −8 down; note: test concentration not given here
Sequence of NADPH oxidase 2 (Homo sapiens) (P04839 whole entry, looked up): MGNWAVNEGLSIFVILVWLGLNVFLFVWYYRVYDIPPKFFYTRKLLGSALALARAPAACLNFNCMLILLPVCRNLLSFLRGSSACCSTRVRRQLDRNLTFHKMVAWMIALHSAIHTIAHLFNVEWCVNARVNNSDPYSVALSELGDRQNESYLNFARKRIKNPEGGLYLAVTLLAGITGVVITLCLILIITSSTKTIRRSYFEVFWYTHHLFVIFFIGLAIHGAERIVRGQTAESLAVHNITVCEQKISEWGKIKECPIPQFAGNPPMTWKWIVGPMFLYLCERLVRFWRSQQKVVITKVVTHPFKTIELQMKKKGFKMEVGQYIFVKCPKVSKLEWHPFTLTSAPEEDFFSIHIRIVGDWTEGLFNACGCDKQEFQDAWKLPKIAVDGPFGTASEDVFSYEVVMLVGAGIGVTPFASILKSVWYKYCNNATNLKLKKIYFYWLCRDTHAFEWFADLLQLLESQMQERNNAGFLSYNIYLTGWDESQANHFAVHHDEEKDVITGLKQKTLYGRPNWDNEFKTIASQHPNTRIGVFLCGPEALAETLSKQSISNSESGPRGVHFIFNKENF

[19] = target: NADPH oxidase 4 (Homo sapiens) (UniProt Q9NPH5); assay: NOX4-dependent H2O2 signal modulators, primary screen, NOX inhibitor project, cell-based, HEK293-NOX4, tetracycline-induced, Amplex Red fluorescence (AID 1160); conditions: 45 min, higher = more signal, called active from +8 up or from −8 down
Sequence of NADPH oxidase 4 (Homo sapiens) (Q9NPH5 whole entry, looked up): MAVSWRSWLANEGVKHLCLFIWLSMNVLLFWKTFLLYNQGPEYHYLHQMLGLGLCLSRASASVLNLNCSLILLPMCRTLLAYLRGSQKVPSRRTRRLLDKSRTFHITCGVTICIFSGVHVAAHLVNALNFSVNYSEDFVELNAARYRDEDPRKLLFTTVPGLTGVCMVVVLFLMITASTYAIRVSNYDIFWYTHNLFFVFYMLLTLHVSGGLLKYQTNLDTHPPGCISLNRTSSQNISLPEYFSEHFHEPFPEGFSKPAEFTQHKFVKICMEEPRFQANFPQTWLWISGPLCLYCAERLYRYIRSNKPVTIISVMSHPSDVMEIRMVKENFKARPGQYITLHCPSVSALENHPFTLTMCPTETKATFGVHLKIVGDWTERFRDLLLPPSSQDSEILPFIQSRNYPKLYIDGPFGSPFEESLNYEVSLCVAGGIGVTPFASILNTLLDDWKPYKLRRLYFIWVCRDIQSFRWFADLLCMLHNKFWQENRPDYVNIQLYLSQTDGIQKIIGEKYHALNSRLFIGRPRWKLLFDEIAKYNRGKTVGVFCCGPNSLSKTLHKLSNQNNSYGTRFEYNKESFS

[20] = target: NADPH oxidase 5 (Homo sapiens) (UniProt Q96PH1); assay: NOX5-dependent H2O2 signal modulators, primary screen, NOX inhibitor project, cell-based, HEK293-NOX5, Amplex Red fluorescence (AID 1161); conditions: HEK293-NOX5, ionomycin, 45 min, higher = more signal
Sequence of NADPH oxidase 5 (Homo sapiens) (Q96PH1 whole entry, looked up): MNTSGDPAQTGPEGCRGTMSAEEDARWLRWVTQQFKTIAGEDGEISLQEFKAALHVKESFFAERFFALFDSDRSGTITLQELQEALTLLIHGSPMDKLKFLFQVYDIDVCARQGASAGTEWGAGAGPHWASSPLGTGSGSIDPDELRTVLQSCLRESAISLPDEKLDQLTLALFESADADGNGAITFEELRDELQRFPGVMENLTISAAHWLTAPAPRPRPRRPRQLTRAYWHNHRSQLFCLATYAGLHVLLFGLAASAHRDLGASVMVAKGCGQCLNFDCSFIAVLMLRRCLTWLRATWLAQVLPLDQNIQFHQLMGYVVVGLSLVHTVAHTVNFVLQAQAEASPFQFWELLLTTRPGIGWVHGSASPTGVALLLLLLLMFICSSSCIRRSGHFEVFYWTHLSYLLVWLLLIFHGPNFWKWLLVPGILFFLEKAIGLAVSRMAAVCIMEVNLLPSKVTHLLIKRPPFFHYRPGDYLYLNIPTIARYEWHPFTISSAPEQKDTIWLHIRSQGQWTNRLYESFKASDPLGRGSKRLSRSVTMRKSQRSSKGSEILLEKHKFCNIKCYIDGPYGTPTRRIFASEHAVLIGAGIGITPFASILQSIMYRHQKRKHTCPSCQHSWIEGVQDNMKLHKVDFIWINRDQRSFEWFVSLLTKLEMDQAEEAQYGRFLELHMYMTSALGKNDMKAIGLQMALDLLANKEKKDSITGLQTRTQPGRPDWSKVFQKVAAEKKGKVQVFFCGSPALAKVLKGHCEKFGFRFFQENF

Row | SMILES | composite z-score [1] | z-score [2] | z-score [3] | z-score [4] | z-score [5] | composite z-score [6] | composite z-score [7] | composite z-score [8] | composite z-score [9] | composite z-score [10] | z-score [11] | composite z-score [12] | z-score [13] | z-score [14] | z-score [15] | z-score [16] | z-score [17] | z-score [18] | z-score [19] | z-score [20]
1 | COc1cccc(C)c1NC(=O)O[C@H]1[C@H](OC(=O)Nc2ccccc2-c2ccccc2)[C@H](OC(=O)Nc2ccccc2-c2ccccc2)[C@@H](OC)O[C@@H]1CO | 0.63 | -3.45 (inactive) | 1.14 (inactive) | -0.207 (inactive) | -0.433 (inactive) | 1.26 | 0.0128 | 0.561 | 0.455 | 1.39 | -0.0771 (inactive) | -0.017 | 1.57 (inactive) | 0.557 (inactive) | -0.299 (inactive) | 0.742 (inactive) | -0.319 | 0.224 (inactive) | -0.572 (inactive) | -0.507
2 | CCCC=C(CCC)[C@@H](NS(=O)(=O)CC12CCC(CC1=O)C2(C)C)c1ccc(C(=O)OC)cc1 (stereo not given in full) | 0.0202 | -0.816 (inactive) | -1.06 (inactive) | -0.572 (inactive) | 0.0711 (inactive) | 0.333 | 0.361 | 0.924 | 0.792 | 0.31 | -0.645 (inactive) | 0.0345 | -0.777 (inactive) | -0.825 (inactive) | -0.399 (inactive) | -1.81 (inactive) | 0.922 | 0.219 (inactive) | 0.669 (inactive) | 2.48
3 | C=CCN1C(=O)[C@]2(CCS(=O)(=O)c3ccccc3)N=C(c3ccc(OCCCO)cc3)O[C@@H]2c2ccccc21 | 0.782 | -3.58 (inactive) | -0.492 (inactive) | 1.8 (inactive) | -1.11 (inactive) | 0.479 | 0.0841 | 0.659 | 0.573 | 1.65 | 0.836 (inactive) | 0.303 | 29.1 (active) | 23.3 (active) | 1.29 (inactive) | 4.76 (inactive) | 1.76 | -0.428 (inactive) | 0.835 (inactive) | 1.28
4 | CCCN1C(=O)[C@@]2(Cc3ccccc31)N=C(c1ccc(OCCCO)cc1)O[C@H]2c1ccccc1 | 1.16 | -3.36 (inactive) | 0.849 (inactive) | 2.07 (inactive) | -0.0414 (inactive) | 0.469 | -0.016 | 1.71 | 1.34 | 1.01 | -0.621 (inactive) | 0.396 | 18.6 (active) | 3.99 (inactive) | 2.49 (inactive) | 0.986 (inactive) | -0.408 | -0.135 (inactive) | -0.123 (inactive) | -1.61
5 | C=CCNC(=O)[C@@H]1[C@H]2C(=O)O[C@H](c3ccccc3)[C@H](c3ccccc3)N2[C@H](c2ccccc2OCCO)[C@@]12C(=O)N(C(=O)OCCOC)c1ccc(C#CC3(O)CCCCCC3)cc12 | 0.238 | -4.26 (inactive) | -0.0868 (inactive) | -1.02 (inactive) | -0.965 (inactive) | 0.159 | 0.115 | 0.759 | 0.631 | 1.58 | 0.592 (inactive) | 0.038 | 1.95 (inactive) | 2.02 (inactive) | 0.167 (inactive) | 0.996 (inactive) | 0.152 | 1.09 (inactive) | 0.906 (inactive) | 0.337
6 | C=C(/C(=C/C[C@H](OC(=O)c1ccncc1)c1ccc(CO)o1)c1cnc2ccccc2c1)C(C)C | 0.49 | -0.259 (inactive) | -0.747 (inactive) | 1.58 (inactive) | 0.0737 (inactive) | 1.42 | 0.0993 | 0.353 | 0.491 | 1.97 | -0.833 (inactive) | 0.0844 | 6.75 (inactive) | 1.37 (inactive) | 1.47 (inactive) | 0.528 (inactive) | -0.702 | 1.42 (inactive) | 0.0654 (inactive) | -0.415
7 | O=c1cccc(-c2ccc([N+](=O)[O-])cc2)o1 | 0.105 | -1.88 (inactive) | -0.982 (inactive) | -0.882 (inactive) | 0.61 (inactive) | 0.315 | 0.165 | -0.0842 | 0.376 | 2.19 | 0.609 (inactive) | -0.241 | 0.687 (inactive) | -0.129 (inactive) | 0.0448 (inactive) | -1.08 (inactive) | 0.248 | 0.304 (inactive) | 0.542 (inactive) | 0.0589
8 | CC(C)(C)OC(=O)COc1cccc(C(=O)CCN2CCOCC2)c1 | -0.143 | -1.13 (inactive) | 2.34 (inactive) | 0.416 (inactive) | 12.2 (active) | -0.081 | 0.034 | -1.01 | -0.646 | 0.216 | 0.922 (inactive) | 0.265 | 6.63 (inactive) | 1.21 (inactive) | -0.481 (inactive) | 0.548 (inactive) | 0.202 | -5.78 (inactive) | 1.09 (inactive) | 2.12
9 | COC(=O)[C@@]1(Cc2ccccc2)[C@H]2c3cc(C(=O)N(C)C)n(Cc4ccc(C)o4)c3C[C@H]2CN1C(=O)c1ccccc1 | 1.28 | -4.01 (inactive) | -0.142 (inactive) | -0.185 (inactive) | 0.2 (inactive) | 2.31 | 1.44 | 0.125 | 0.751 | 0.406 | -1.91 (inactive) | 1.25 | 2.55 (inactive) | -0.381 (inactive) | 0.541 (inactive) | -1.54 (inactive) | 1.97 | -3.27 (inactive) | -2.44 (inactive) | -4.77
